Laboratory results: PubChem BioAssay (NCATS)
Values joined by “and” are separate entries in the source; they are usually repeats but may differ in a detail not shown here. Equal entries are not always repeated. Results filed as inconclusive are left out. Unmarked numbers belong to inactive results. Active and inactive are the calls of the source. Calls come from the whole dose curve; as a rule, active = well fitted curve in the direction sought with a large enough effect; inconclusive = small, poorly fitted or top-dose-only effect, or another doubt; inactive = no such curve, though single readings can be large; an effect the other way counts as inactive or inconclusive.

How the values were obtained:
[1] = Quantitative highthroughput screen to assess conditional lethalithy of NOMO1 cells grown in Human Plasma-Like Medium with dialyzed fetal bovine serum (HPLM+ds) (AID 1963878); conditions: NOMO1 AML cells in HPLM+ds, CellTiter-Glo viability, 48 h; series mostly up to 45.8 µM; note: nearly all actives have a fitted effect of over 35% in size;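 for viability: 100% = DMSO wells and 0% = empty wells on each plate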
Method in brief: (§1)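 Each medium arm—HPLM with 10% dialyzed FBS, or RPMI1640 with 5 mM glucose and 10% untreated or dialyzed FBS—was screened against an 11-point, 3-fold compound titration for 48 h at 37 °C, with CellTiter-Glo luminescence as endpoint.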

[2] = Quantitative highthroughput screen to assess conditional lethalithy of P12 Ichikawa cells grown in RPMI1640 with dialyzed fetal bovine serum (RPMI+ds) (AID 1963880); conditions: ATP luminescence, 48 h; Potency: P12-Ichikawa viability; series mostly up to 45.8 µM; note: nearly all actives have a fitted effect of over 35% in size;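 for viability: 100% = DMSO wells and 0% = empty wells on each plate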
Method in brief: as §1

[3] = Quantitative highthroughput screen to assess conditional lethalithy of P12 Ichikawa cells grown in RPMI1640 with untreated serum (RPMI+s) (AID 1963881); conditions: ATP luminescence, 48 h; Potency: viability; series mostly up to 45.8 µM; note: nearly all actives have a fitted effect of over 35% in size;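 for viability: 100% = DMSO wells and 0% = empty wells without cells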
Method in brief: as §1

[4] = Quantitative highthroughput screen to assess conditional lethalithy of SEM cells grown in Human Plasma-Like Medium with dialyzed fetal bovine serum (HPLM+ds) (AID 1963882); conditions: SEM B-ALL cells in HPLM+ds, CellTiter-Glo viability, 48 h; series mostly up to 45.8 µM; note: nearly all actives have a fitted effect of over 35% in size
Method in brief: as §1

[5] = Quantitative highthroughput screen to assess conditional lethalithy of SEM cells grown in RPMI1640 with unreated serum (RPMI+s) (AID 1963883); conditions: SEM B-ALL cells, CellTiter-Glo viability, 48 h; series mostly up to 45.8 µM; note: nearly all actives have a fitted effect of over 35% in size;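 for viability: 100% = DMSO wells and 0% = empty wells without cells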
Method in brief: as §1

[6] = Quantitative highthroughput screen to assess conditional lethalithy of SEM cells grown in RPMI1640 with dialyzed fetal bovine serum (RPMI+ds) (AID 1963884); conditions: SEM B-ALL cells, RPMI+dialyzed FBS, CellTiter-Glo viability, 48 h; series mostly up to 45.8 µM; note: nearly all actives have a fitted effect of over 35% in size;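 for viability: 100% = DMSO control wells and 0% = empty wells without cells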
Method in brief: as §1

[7] = Quantitative highthroughput screen to assess conditional lethalithy of NOMO1 cells grown in RPMI1640 with dialyzed fetal bovine serum (RPMI+ds) (AID 1963877); conditions: NOMO1 in RPMI+dialyzed FBS viability, ATP luminescence, 48 h; series mostly up to 45.8 µM; note: nearly all actives have a fitted effect of over 30% in size;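 for viability: 100% = DMSO control wells and 0% = empty wells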
Method in brief: as §1

[8] = Cellular viability qHTS for adrenocortical cancer (ACC) cell line SW-13 (AID 1963989); conditions: SW-13 ACC cells viability, CellTiter-Glo, 48 h; activity (max response): active compounds read low; note: nearly all actives have a fitted effect of over 65% in size;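 for activity (max response): cells grown in serum-free medium with ITS supplement; % is set by controls: 0 for no effect and ±100 for the full control effect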
Method in brief: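 Compound titrations (up to 46 uM final, in DMSO) were applied to SW-13 cells for 48 h at 37C/5% CO2. Reading used CellTiter-Glo after 20 min at room temperature; fitted curves yielded IC50 and efficacy.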

[9] = Quantitative highthroughput screen to assess conditional lethalithy of P12 Ichikawa cells grown in Human Plasma-Like Medium with dialyzed fetal bovine serum (HPLM+ds) (AID 1963879); conditions: ATP luminescence, 48 h; Potency: viability; series mostly up to 45.8 µM; note: nearly all actives have a fitted effect of over 35% in size
Method in brief: as §1

[10] = Cellular viability qHTS for adrenocortical cancer (ACC) cell line NCI-H295R (AID 1963990); conditions: CellTiter-Glo ATP luminescence, 48 h; series mostly up to 46.1 µM; note: nearly all actives have a fitted effect of over 60% in size;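 for activity change, negative = viability loss: 0% = DMSO only wells and -100% = full killing with cytotoxic reference compound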
Method in brief: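 Readout: CellTiter-Glo luminescence, 20 min RT. Exposure: 48 h, 37C/5% CO2. Cells: NCI-H295R, ITS-DMEM serum-free. Range: up to 46 uM. Analysis: 4PL fit, IC50 plus efficacy.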
Potency is the fitted concentration of half-maximal effect.

**Q.** What does the source list for `CON(C)C(=O)N1N=C(c2cc(F)ccc2F)S[C@]1(CCCN)c1ccccc1`?
**A.** Potency [1]: inactive; Potency [2]: inactive; Potency [3]: inactive; Potency [4]: inactive; Potency [5]: inactive; Potency [6]: inactive

**Q.** With `Oc1cc(O)cc(C=Cc2ccc(O)c(O)c2)c1` as the compound, how does the Potency [7] read?
**A.** inactive

**Q.** And the Potency [5]?
**A.** 18.7 µM (active)

**Q.** What does the source list for `CCC[C@H](NC(=O)C(C#N)=Cc1cccc(Br)n1)c1ccccc1`?
**A.** Potency [1]: 20.9 µM (active); Potency [2]: 26.4 µM (active)

**Q.** For `C[C@@H]1C[C@H]2[C@@H]3CCC4=CC(=O)C=C[C@]4(C)[C@@]3(F)[C@@H](O)C[C@]2(C)[C@@]1(O)C(=O)CO`, which Potency [7] is on record?
**A.** inactive

**Q.** What about the activity (max response) [8] of the same compound?
**A.** 6.21% and 9.17%

**Q.** With `COCCCCC(=NOCCN)c1ccc(C(F)(F)F)cc1` as the compound, how does the Potency [1] read?
**A.** 18.7 µM (active)

**Q.** What about the Potency [9] of the same compound?
**A.** inactive

**Q.** With `CN(C)CCOc1cc(-c2cn[nH]c2)ccc1NC(=O)C1COc2ccccc2O1` (stereo unspecified) as the compound, how does the Potency [7] read?
**A.** 6.62 µM (active)

**Q.** And the Potency [2]?
**A.** inactive

**Q.** What about the Potency [10] of the same compound?
**A.** 17.8 µM (active)

**Q.** With `COc1ccc2c3n(c(=NC(=O)c4cccnc4)nc2c1OC)CCN3` as the compound, how does the Potency [1] read?
**A.** 7.43 µM (active)

**Q.** And the Potency [4]?
**A.** 20.9 µM (active)

**Q.** What about the Potency [6] of the same compound?
**A.** 9.35 µM (active)

**Q.** What about the activity (max response) [8] of the same compound?
**A.** 2.77%

**Q.** What about the activity change, negative = viability loss [10] of the same compound?
**A.** -25.5% [at 3.81 µM]

**Q.** With `O=C(O)c1c(Cl)c(Cl)c(Cl)c(Cl)c1-c1c2cc(I)c(=O)c(I)c-2oc2c(I)c(O)c(I)cc12` as the compound, how does the Potency [1] read?
**A.** inactive

**Q.** What about the Potency [9] of the same compound?
**A.** 8.33 µM (active)

**Q.** What about the Potency [8] of the same compound?
**A.** 12.6 µM (active)

**Q.** And the Potency [10]?
**A.** 14.1 µM (active)

**Q.** With `CC(=O)NCC(=O)N1[C@H]2CC[C@H]1c1cc(Nc3ncc(C(F)(F)F)c(NC4CCC4)n3)ccc12` as the compound, how does the Potency [1] read?
**A.** 0.296 µM (active)

**Q.** What about the Potency [9] of the same compound?
**A.** 0.132 µM (active)

**Q.** And the Potency [3]?
**A.** 0.132 µM (active)

**Q.** And the Potency [4]?
**A.** 0.118 µM (active)

**Q.** And the Potency [6]?
**A.** 0.105 µM (active)

**Q.** With `COc1cc(O)c2c(c1)C(=O)c1cc(C)cc(O)c1C2=O` as the compound, how does the Potency [1] read?
**A.** 9.11 µM (active)

**Q.** And the Potency [5]?
**A.** 4.07 µM (active)

**Q.** And the Potency [6]?
**A.** 5.12 µM (active)

**Q.** Which Potency [9] does the source give for `CCOC(=O)N[C@@H]1CC[C@@H]2[C@@H](C1)C[C@H]1C(=O)O[C@H](C)[C@H]1[C@@H]2C=Cc1ccc(-c2cccc(F)c2)cn1` here?
**A.** inactive

**Q.** What does the source list for `CC[C@H]1OC(=O)[C@H](C)[C@@H](O[C@H]2C[C@@](C)(OC)[C@@H](O)[C@H](C)O2)[C@H](C)[C@@H](O[C@@H]2O[C@@H](C)C[C@H](N(C)C)[C@@H]2O)[C@](C)(O)C[C@@H](C)C(=O)[C@H](C)[C@@H](O)[C@]1(C)O`?
**A.** Potency [1]: 9.35 µM (active); Potency [9]: 16.6 µM (active); Potency [5]: 10.5 µM (active)

**Q.** For `CC(C)[N+]1(C)[C@@H]2CC[C@H]1CC(OC(=O)C(CO)c1ccccc1)C2` (stereo partly specified), which Potency [1] is on record?
**A.** 13.2 µM (active)

**Q.** What about the Potency [4] of the same compound?
**A.** 9.35 µM (active)

**Q.** With `CN(C)C(=N)N=C(N)N` as the compound, how does the Potency [9] read?
**A.** 26.4 µM (active)

**Q.** With `Cc1cc(OCCCS(C)(=O)=O)cc(C)c1-c1cccc(COc2ccc3c(c2)OC[C@H]3CC(=O)O)c1` as the compound, how does the Potency [1] read?
**A.** inactive

**Q.** And the Potency [4]?
**A.** inactive

**Q.** For `CCCCCCCCOc1ccccc1C(=O)Nc1ccc(C(=O)OCC[N+](C)(CC)CC)cc1`, which Potency [9] is on record?
**A.** inactive

**Q.** Which results are given for `Nc1nc(F)nc2c1ncn2[C@@H]1O[C@H](COP(=O)(O)O)[C@@H](O)[C@H]1O`?
**A.** Potency [1]: 9.35 µM (active); Potency [4]: 1.48 µM (active); Potency [5]: 8.33 µM (active); Potency [6]: 1.87 µM (active)

**Q.** Which Potency [9] does the source give for `COc1nccc(-c2c(-c3ccc(F)cc3)ncn2C2CCNCC2)n1` here?
**A.** inactive

**Q.** And the Potency [3]?
**A.** inactive

**Q.** What about the Potency [4] of the same compound?
**A.** inactive

**Q.** And the Potency [10]?
**A.** inactive

**Q.** For `CN[C@H]1[C@@H](O[C@@H]2[C@H](O[C@@H]3[C@@H](O)[C@@H](O)[C@@H](N=C(N)N)[C@@H](O)[C@@H]3N=C(N)N)O[C@H](C)[C@@]2(O)C=O)O[C@@H](CO)[C@@H](O)[C@H]1O`, which Potency [9] is on record?
**A.** inactive

**Q.** And the Potency [2]?
**A.** inactive

**Q.** What about the Potency [3] of the same compound?
**A.** inactive

**Q.** What about the Potency [4] of the same compound?
**A.** inactive

**Q.** What about the Potency [5] of the same compound?
**A.** inactive

**Q.** What about the Potency [6] of the same compound?
**A.** inactive

**Q.** For `CC=C(C)C(=O)O[C@H]1C(C)=C[C@]23C(=O)[C@@H](C=C(CO)[C@@H](O)[C@]12O)[C@H]1[C@@H](C[C@H]3C)C1(C)C`, which Potency [9] is on record?
**A.** inactive

**Q.** What about the Potency [3] of the same compound?
**A.** 0.0066 µM (active)

**Q.** With `CCOC(=O)[C@H]1O[C@H]1C(=O)N[C@@H](CC(C)C)C(=O)NCCC(C)C` as the compound, how does the Potency [9] read?
**A.** inactive

**Q.** What about the Potency [2] of the same compound?
**A.** inactive

**Q.** And the Potency [3]?
**A.** inactive

**Q.** What about the Potency [4] of the same compound?
**A.** inactive

**Q.** And the Potency [5]?
**A.** inactive

**Q.** And the Potency [6]?
**A.** inactive

**Q.** What does the source list for `COc1ccc(-c2oc3cc(OC)ccc3c2C(=O)c2ccc(C#N)cc2)cc1`?
**A.** Potency [9]: 1.87 µM (active); Potency [2]: 2.96 µM (active); Potency [3]: 1.32 µM (active); Potency [4]: inactive; Potency [5]: inactive; Potency [6]: inactive

**Q.** For `CNC(=O)c1ccc(Nc2cc(Nc3ccccc3S(=O)(=O)C(C)C)c3cc[nH]c3n2)nc1`, which Potency [9] is on record?
**A.** 2.35 µM (active)

**Q.** What about the Potency [3] of the same compound?
**A.** 1.87 µM (active)

**Q.** What about the Potency [5] of the same compound?
**A.** 1.48 µM (active)

**Q.** And the Potency [6]?
**A.** 1.05 µM (active)

**Q.** With `O=C(O)CCCCC(CCSCc1ccccc1)SCc1ccccc1` (stereo unspecified) as the compound, how does the Potency [9] read?
**A.** 14.8 µM (active)

**Q.** And the Potency [4]?
**A.** inactive

**Q.** And the Potency [5]?
**A.** inactive

**Q.** What about the Potency [6] of the same compound?
**A.** inactive

**Q.** And the activity (max response) [8]?
**A.** -7.05%

**Q.** Which Potency [9] does the source give for `N=C(N)c1ccc(OCCCCCOc2ccc(C(=N)N)cc2)cc1` here?
**A.** inactive

**Q.** And the Potency [2]?
**A.** inactive

**Q.** And the Potency [8]?
**A.** 16.4 µM (active) and 15.8 µM (active)

**Q.** Which results are given for `C=CCc1ccc(O)c(-c2ccc(O)c(CC=C)c2)c1`?
**A.** Potency [9]: 0.132 µM (active); Potency [2]: 0.526 µM (active); Potency [3]: 1.05 µM (active)

**Q.** With `CCCCCN=C(N)NN=Cc1c[nH]c2ccc(OC)cc12` as the compound, how does the Potency [9] read?
**A.** 13.2 µM (active)

**Q.** What about the Potency [2] of the same compound?
**A.** 14.8 µM (active)

**Q.** And the Potency [3]?
**A.** 13.2 µM (active)

**Q.** What about the Potency [5] of the same compound?
**A.** 11.8 µM (active)
